PubChem BioAssay (NCATS)
Several values for one entry are separate records, joined by “and”; a condition that tells them apart may be missing. Equal entries are not always repeated. Results filed as inconclusive are left out. A call without a number means that no potency is given here. Activity calls are given as the source filed them. Unless noted, calls follow the shape of the dose curve; as a rule, active = well fitted curve in the direction sought with a large enough effect; inconclusive = small, poorly fitted or top-dose-only effect, or another doubt; inactive = no such curve, though single readings can be large; an effect the other way counts as inactive or inconclusive.

Tests used:
[1] = qHTS assay for measurement of the activity of small molecule inhibitors on Zika virus induced Caspase-3 activity in human iPSC derived neural progenitor cells (hNPCs) (AID 1224857); also: nearly all actives have a fitted effect of over 65% in size
How it was run: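 Zika virus (2 FFU/cell) infection of human iPSC-derived NPCs, 6 h, following 1 h compound preincubation. Read-out: Caspase-Glo 3/7 luminescence.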

[2] = qHTS assay to identify small molecule inhibitors of chordoma cells - UCH-1 (AID 1259355); also: nearly all actives have a fitted effect of over 55% in size; also: potency is read from the fitted curve at half-maximal effect; series mostly up to about 46 µM
How it was run: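 800 cells/well, overnight attach; compounds pinned at 15 concs, then auranofin/camptothecin/doxorubicin/rubitecan/topotecan combo added; 48hr 37 C, 5% CO2; CellTiter-Glo, 30min RT, luminescence.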

[3] = qHTS assay to identify small molecule inhibitors of chordoma cells - UCH-2 (AID 1259356); also: potency is read from the fitted curve at half-maximal effect
[4] = P-glycoprotein substrates identified in KB-8-5-11 adenocarcinoma cell line, qHTS therapeutic library screen (AID 1346987); also: nearly all actives have a fitted effect of over 65% in size; also: potency is read from the fitted curve at half-maximal effect
How it was run: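 Human cervical adenocarcinoma KB-8-5-11 cells, selected in colchicine to over-express P-gp and assayed without it, were exposed for 72 h to titrated compounds. An ATP-based luminescent viability signal gave AC50.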

[5] = Natriuretic polypeptide receptor (hNpr1) antagonism - Pilot counterscreen GloSensor control cell line (AID 1347045; calls by dose curve; also: series mostly up to about 38 µM)
How it was run: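 The SNP-driven cGMP luminescence signal (50 uM, 20 min, room temperature) was measured in GloSensor HEK293 control cells. Compounds were tested as a LOPAC titration series and preincubated for 30-50 min.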

[6] = biological target: Atrial natriuretic peptide receptor 1 (Homo sapiens) (UniProt P16066); experiment: Natriuretic polypeptide receptor (hNpr1) antagonism - Pilot screen (AID 1347049; calls by dose curve;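 also: HEK293 cells with hNpr1 and GloSensor cGMP luciferase stimulated by 0.1 nM hNppA; agonist-evoked cGMP luminescence read 20 min after hNppA addition; series mostly up to about 58 µM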)
How it was run: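 Receptor antagonism read as cGMP-dependent luminescence in hNpr1/pGS-40F HEK293 cells: pre-read after 30 min compound exposure, post-read 20 min after hNppA agonist at 0.1 nM final, all at room temperature, protected from light; A-71915 titration as control.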

[7] = qHTS assay for measurement of the activity of small molecule inhibitors on Zika virus induced Caspase-3 activity in human astrocytoma cells (AID 1224859)
How it was run: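 Caspase activation in ZIKV-infected SNB-19 cells (2 FFU/cell, 6 h) measured by Caspase-Glo 3/7 luminescence after 30 min RT; compound pre-incubated 1 h; normalised to uninfected and infected controls.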

Chain of Atrial natriuretic peptide receptor 1 (Homo sapiens) (P16066 whole entry, looked up): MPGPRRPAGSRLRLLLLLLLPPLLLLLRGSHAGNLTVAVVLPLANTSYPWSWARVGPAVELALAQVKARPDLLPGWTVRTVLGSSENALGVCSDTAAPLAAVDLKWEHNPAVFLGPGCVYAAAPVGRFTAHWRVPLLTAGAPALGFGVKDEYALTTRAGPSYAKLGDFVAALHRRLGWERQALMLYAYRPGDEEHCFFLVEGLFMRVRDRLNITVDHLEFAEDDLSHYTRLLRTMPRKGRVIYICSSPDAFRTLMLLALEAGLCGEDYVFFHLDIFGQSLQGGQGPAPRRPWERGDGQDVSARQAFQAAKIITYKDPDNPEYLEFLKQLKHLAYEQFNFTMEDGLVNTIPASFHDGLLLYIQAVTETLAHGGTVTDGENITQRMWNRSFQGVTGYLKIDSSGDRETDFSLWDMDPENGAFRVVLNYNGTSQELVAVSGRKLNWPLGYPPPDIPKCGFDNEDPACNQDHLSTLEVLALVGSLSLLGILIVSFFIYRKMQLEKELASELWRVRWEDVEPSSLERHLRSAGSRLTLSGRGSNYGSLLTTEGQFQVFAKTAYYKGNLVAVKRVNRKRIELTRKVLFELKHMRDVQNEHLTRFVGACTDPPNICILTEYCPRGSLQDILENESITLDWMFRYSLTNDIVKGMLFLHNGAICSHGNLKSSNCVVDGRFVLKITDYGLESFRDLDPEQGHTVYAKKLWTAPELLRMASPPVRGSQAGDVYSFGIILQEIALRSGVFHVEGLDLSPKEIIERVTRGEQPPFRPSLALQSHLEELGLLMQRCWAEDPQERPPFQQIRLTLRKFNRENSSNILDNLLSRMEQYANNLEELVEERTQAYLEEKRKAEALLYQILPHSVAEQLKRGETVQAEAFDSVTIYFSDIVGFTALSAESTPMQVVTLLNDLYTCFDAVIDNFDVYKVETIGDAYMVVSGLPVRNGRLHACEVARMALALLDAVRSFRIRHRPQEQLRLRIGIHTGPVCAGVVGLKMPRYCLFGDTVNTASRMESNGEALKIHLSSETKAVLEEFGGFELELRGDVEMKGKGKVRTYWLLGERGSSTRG

Structure (SMILES)	Potency [1]	Potency [2]	Potency [3]	Potency [4]	Potency [5]	Potency [6]	outcome [7]
CCC1(C2=NCCN2)Cc2ccccc2O1 (stereo not drawn)	inactive	inactive	inactive	inactive	inactive	inactive	–
C=CCN1CC[C@]23c4c5ccc(O)c4O[C@H]2C(=O)CC[C@@]3(O)[C@H]1C5	–	inactive	inactive	inactive	–	–	inactive
N[C@@H]1C[C@H]1c1ccccc1	–	inactive	inactive	inactive	–	–	inactive
Nc1ccncc1	–	inactive	inactive	inactive	inactive	inactive	inactive
NN=C(N)N	–	inactive	inactive	inactive	inactive	inactive	–
O=c1oc2ccccc2c(O)c1C(CC(O)c1ccc(-c2ccc(Br)cc2)cc1)c1ccccc1 (stereo not drawn)	–	inactive	inactive	inactive	–	–	–
CC(C)=CCOc1c2occc2cc2ccc(=O)oc12	inactive	–	–	inactive	inactive	inactive	–
CCOP(=S)(OCC)Oc1cc(C)nc(C(C)C)n1	–	inactive	inactive	inactive	–	–	–
C[C@H]1O[C@@H](O[C@H]2[C@@H](O)C[C@H](O[C@H]3[C@@H](O)C[C@H](O[C@H]4CC[C@@]5(C)[C@H](CC[C@@H]6[C@@H]5CC[C@]5(C)[C@@H](C7=CC(=O)OC7)CC[C@]65O)C4)O[C@@H]3C)O[C@@H]2C)C[C@H](O)[C@@H]1O	–	112 nM (active)	46.1 nM (active)	65.1 nM (active) and 76.9 nM (active)	–	–	inactive
COc1ccccc1N1CCNCC1	inactive	inactive	inactive	inactive	inactive	inactive	–
Oc1cccc2cccnc12	–	inactive	inactive	inactive	–	–	–
CC(C)NCC(O)c1ccccc1Cl (stereo not drawn)	–	inactive	inactive	inactive	–	–	inactive
CCN(CC)C(=O)N[C@@H]1C=C2c3cccc4[nH]cc(c34)C[C@@H]2N(C)C1	–	inactive	inactive	–	–	–	–
CC(CCc1ccccc1)NC(C)C(O)c1ccc(O)cc1 (stereo not drawn)	–	–	inactive	inactive	inactive	inactive	inactive
CCCC1CCCCN1 (stereo not drawn)	–	inactive	inactive	inactive	–	–	–
CC(C)=CC1C(C(=O)OCc2cccc(Oc3ccccc3)c2)C1(C)C (stereo not drawn)	–	inactive	inactive	inactive	–	–	inactive
CC[C@@H](CO)NC(=O)[C@@H]1C=C2c3cccc4[nH]cc(c34)C[C@H]2N(C)C1	inactive	inactive	inactive	–	–	inactive	–
O=C(NC(O)C(Cl)(Cl)Cl)NC(O)C(Cl)(Cl)Cl (stereo not drawn)	–	inactive	inactive	inactive	–	–	–
N#CC(C#N)=Cc1ccc(O)c(O)c1	–	inactive	inactive	inactive	inactive	inactive	–
CN1C[C@H](CNC(=O)OCc2ccccc2)C[C@@H]2c3cccc4c3c(cn4C)C[C@H]21	inactive	inactive	inactive	–	inactive	inactive	–
